# Source: PubChem BioAssay (Tox21)
# Unmarked numbers belong to inactive results. Inconclusive results are not listed. Where a call stands in place of a potency, no number is given. Calls of active or inactive are those of the source. Unless noted, calls follow the shape of the full dose curve.
# Key:
# [1] = qHTS assay to identify small molecule antagonists of the sonic hedgehog signaling (Shh) pathway (AID 1259369); also: nearly all actives have a fitted effect of over 45% in size; also: potency is read from the fitted curve at half-maximal effect
# Summary of the method: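 For antagonist detection, the reporter line received test compounds together with conditioned medium, incubated 24hr at 37 C, 5% CO2, then luminescence was recorded following 30min room-temperature luciferase reagent incubation.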
# [2] = biological target: Estrogen receptor beta (Homo sapiens) (UniProt Q92731); assay: qHTS assay to identify small molecule agonists of the estrogen receptor beta (ER-beta) signaling pathway (AID 1259377; active = well fitted activation curve with a large enough effect in the signal ratio in the repeat runs, not every such curve was filed as active; the % refers to the signal ratio)
# Sequence of Estrogen receptor beta (Homo sapiens) (Q92731 whole entry, looked up): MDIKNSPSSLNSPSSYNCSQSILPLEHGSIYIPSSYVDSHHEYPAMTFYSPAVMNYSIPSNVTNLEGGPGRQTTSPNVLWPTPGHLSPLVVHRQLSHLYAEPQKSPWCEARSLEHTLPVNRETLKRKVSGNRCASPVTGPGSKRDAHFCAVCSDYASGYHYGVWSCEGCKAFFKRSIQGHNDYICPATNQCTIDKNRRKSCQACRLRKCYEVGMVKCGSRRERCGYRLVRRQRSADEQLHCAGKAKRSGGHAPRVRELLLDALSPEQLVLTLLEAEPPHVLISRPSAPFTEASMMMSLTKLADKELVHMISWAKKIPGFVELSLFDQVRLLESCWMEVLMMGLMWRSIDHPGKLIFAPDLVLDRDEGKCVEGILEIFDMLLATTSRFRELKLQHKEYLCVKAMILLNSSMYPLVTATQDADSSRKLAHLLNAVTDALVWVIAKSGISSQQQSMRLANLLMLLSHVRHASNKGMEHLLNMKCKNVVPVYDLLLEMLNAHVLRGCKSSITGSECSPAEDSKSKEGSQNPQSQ
# Summary of the method: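 HEK293T ER-beta-UAS-bla; 2% charcoal-stripped FBS; cells pre-incubated 6 hr, compound 16 hr, 37C/5% CO2; LiveBLAzer B/G FRET substrate 2 h RT; fluorescence intensity read.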
# [3] = biological target: Estrogen receptor beta (Homo sapiens) (UniProt Q92731); assay: qHTS assay to identify small molecule antagonists of the estrogen receptor beta (ER-beta) signaling pathway (AID 1259378; active = well fitted inhibition curve with a large enough effect in the signal ratio in the repeat runs, not every such curve was filed as active; the % refers to the signal ratio; also: potency is read from the fitted curve at half-maximal effect)
# Summary of the method: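 ER-beta-UAS-bla HEK293T (GripTite) cells in 2% charcoal-stripped FBS medium were preincubated 6 hr at 37C, dosed with compound, then stimulated with 1 nM E2 (final) for 16 hr; beta-lactamase reporter read by B/G FRET fluorescence after 2 hr substrate loading.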
# [4] = qHTS assay to identify small molecule agonists of the androgen receptor (AR) signaling pathway in the presence of an antagonist - cell viability counter screen (AID 1259379; active = well fitted curve in the direction sought with a large enough effect in the repeat runs; an effect the other way counts as inactive or inconclusive; also: nearly all actives have a fitted effect of over 25% in size; also: potency is read from the fitted curve at half-maximal effect;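 as to activity change, negative = cytotoxicity: MDA-kb2 human breast cancer cells carrying an MMTV luciferase reporter; series mostly up to about 92 µM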)
# Summary of the method: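 Seed MDA-kb2 at 3,000 cells/well; incubate 5 hr, 37C, 0% CO2. Add nilutamide to 3.0uM final, then pin compounds at 15 concentrations. Incubate 16 hr. Add CellTiter-Fluor at 15 hr, read fluorescence after 1 hr.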
# [5] = qHTS assay to identify small molecule agonists of the estrogen receptor beta (ER-beta) signaling pathway - cell viability counter screen (AID 1259380; active = well fitted curve in the direction sought with a large enough effect in the repeat runs; an effect the other way counts as inactive or inconclusive; also: nearly all actives have a fitted effect of over 30% in size; also: potency is read from the fitted curve at half-maximal effect)
# Summary of the method: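 CellTiter-Glo read, 30 min RT, same wells as bla assay; cells ER-beta-UAS-bla HEK293T; 16 hr compound, 37C; medium 2% charcoal-stripped FBS.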
# [6] = qHTS assay to identify small molecule agonists or antagonists of the thyroid stimulating hormone receptor (TSHR) signaling pathway - wild type cell line counter screen (AID 1259384)
# Summary of the method: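 Wild-type HEK293 cells were plated 18 h at 37 C/5% CO2, pin-dosed with compound plus Ro20-1724 medium, held 30 min at room temperature, then given cAMP-d2 and anti-cAMP-cryptate; fluorescence was read after 1 h. Fifteen concentrations, triplicate.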
# [7] = biological target: Thyrotropin receptor (Homo sapiens) (UniProt P16473); assay: qHTS assay to identify small molecule antagonists of the thyroid stimulating hormone receptor (TSHR) signaling pathway (AID 1259385); also: nearly all actives have a fitted effect of over 20% in size
# Sequence of Thyrotropin receptor (Homo sapiens) (P16473 whole entry, looked up): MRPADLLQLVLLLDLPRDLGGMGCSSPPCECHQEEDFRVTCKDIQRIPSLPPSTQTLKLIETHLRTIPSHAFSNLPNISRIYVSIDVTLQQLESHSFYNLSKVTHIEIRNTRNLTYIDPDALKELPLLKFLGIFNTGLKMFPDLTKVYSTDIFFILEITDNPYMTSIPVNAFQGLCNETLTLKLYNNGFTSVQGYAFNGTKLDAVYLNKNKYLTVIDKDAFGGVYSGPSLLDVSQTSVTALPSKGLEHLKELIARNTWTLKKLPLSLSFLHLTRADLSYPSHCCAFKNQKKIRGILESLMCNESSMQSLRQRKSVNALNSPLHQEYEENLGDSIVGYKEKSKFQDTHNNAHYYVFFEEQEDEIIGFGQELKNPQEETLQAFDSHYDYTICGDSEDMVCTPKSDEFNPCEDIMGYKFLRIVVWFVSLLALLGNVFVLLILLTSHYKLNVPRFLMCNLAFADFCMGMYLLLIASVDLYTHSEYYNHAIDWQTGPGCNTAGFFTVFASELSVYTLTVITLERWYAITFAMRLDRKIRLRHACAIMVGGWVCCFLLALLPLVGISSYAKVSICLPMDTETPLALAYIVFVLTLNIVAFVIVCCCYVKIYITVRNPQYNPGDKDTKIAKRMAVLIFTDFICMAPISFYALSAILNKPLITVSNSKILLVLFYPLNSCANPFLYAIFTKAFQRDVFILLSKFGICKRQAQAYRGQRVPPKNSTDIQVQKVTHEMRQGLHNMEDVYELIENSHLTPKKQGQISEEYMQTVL
# Summary of the method: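 TSHR-HEK293 cells were plated and held 18 h at 37C/5% CO2, then given compound plus Ro20-1724 and stimulated with TSH at 1.5 ng/mL final. After 30 min at room temperature, cAMP was detected with cAMP-d2/anti-cAMP-cryptate (1 h) by fluorescence.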
# [8] = biological target: Androgen receptor (Homo sapiens) (UniProt P10275); assay: qHTS assay to identify small molecule agonists of the androgen receptor (AR) signaling pathway in the presence of an antagonist (AID 1259381); also: nearly all actives have a fitted effect of over 15% in size
# Sequence of Androgen receptor (Homo sapiens) (P10275 whole entry, looked up): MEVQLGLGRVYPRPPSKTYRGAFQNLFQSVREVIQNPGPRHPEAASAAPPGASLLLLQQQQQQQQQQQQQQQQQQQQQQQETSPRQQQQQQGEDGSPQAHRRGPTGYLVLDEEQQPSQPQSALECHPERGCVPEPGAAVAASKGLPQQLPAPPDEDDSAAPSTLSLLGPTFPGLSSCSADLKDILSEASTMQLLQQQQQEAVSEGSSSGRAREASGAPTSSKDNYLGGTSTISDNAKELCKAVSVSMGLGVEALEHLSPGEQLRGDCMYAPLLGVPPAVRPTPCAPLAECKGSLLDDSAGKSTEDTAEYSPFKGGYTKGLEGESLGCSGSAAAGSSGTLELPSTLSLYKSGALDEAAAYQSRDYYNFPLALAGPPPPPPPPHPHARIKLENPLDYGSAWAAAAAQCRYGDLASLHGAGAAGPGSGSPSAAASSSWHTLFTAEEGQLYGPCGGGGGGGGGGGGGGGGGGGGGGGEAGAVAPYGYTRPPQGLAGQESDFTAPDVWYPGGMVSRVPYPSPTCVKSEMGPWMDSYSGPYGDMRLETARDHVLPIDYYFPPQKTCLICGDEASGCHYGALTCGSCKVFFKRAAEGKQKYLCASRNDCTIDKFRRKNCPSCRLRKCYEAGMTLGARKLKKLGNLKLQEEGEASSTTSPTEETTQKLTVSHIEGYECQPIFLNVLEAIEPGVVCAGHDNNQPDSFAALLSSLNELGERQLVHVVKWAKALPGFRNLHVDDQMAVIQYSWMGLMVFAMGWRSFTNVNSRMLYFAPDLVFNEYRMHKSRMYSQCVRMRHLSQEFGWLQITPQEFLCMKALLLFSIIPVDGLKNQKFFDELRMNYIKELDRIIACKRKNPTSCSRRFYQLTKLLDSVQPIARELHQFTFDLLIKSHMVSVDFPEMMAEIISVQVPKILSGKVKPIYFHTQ
# Summary of the method: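 Test compounds at 15 concentrations were incubated for 16hr with MDA-kb2 reporter cells in presence of 3.0uM nilutamide (final). Signal: ONE-Glo luciferase luminescence.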
# [9] = qHTS assay to identify small molecule antagonists of the estrogen receptor beta (ER-beta) signaling pathway - cell viability counter screen (AID 1259382; active = well fitted curve in the direction sought with a large enough effect in the repeat runs; an effect the other way counts as inactive or inconclusive; also: series mostly up to about 92 µM; nearly all actives have a fitted effect of over 55% in size)
# Summary of the method: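 In this multiplexed counter screen, cells were seeded at 2,000 per well in medium with 2% charcoal-stripped FBS and incubated 6 hr before compound and 1nM final E2 were added. Sixteen hours later, ATP-based luminescence reported viability.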
# [10] = biological target: Estrogen receptor (Homo sapiens) (UniProt P03372); assay: qHTS assay to identify small molecule agonists of the estrogen receptor alpha (ER-alpha) signaling pathway in the presence of an antagonist (AID 1259383); also: top concentration of the series differs between compounds; nearly all actives have a fitted effect of over 15% in size
# Sequence of Estrogen receptor (Homo sapiens) (P03372 whole entry, looked up): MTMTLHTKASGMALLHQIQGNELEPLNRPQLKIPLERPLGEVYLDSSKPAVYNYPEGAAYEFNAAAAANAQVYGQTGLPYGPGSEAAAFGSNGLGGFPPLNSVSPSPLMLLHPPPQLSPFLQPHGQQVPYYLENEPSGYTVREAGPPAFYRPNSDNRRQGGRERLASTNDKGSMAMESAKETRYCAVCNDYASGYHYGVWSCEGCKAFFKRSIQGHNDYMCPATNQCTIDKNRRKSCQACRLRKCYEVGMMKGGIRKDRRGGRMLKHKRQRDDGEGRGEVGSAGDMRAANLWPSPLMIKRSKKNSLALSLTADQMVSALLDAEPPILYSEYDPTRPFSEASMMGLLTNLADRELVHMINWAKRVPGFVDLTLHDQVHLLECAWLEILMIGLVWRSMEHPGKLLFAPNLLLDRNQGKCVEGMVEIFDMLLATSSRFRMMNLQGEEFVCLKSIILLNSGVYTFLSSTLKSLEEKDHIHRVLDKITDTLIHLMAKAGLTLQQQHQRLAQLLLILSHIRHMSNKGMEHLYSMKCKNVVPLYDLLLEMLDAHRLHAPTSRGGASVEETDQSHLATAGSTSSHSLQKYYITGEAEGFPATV
# Summary of the method: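 Stably transfected VM7Luc4E2 reporter cells, kept 5 days in charcoal-stripped serum, received ICI-182,780 at 10.0nM final before compound addition. Following 22hr incubation at 37C and 5% CO2, luciferase signal was read by luminescence.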
structure (smiles),measurement,setting,value
CCS(=O)(=O)C(C)(C)S(=O)(=O)CC,Potency,[1],inactive
same,outcome,[2],inactive
same,Potency,[3],inactive
same,Potency,[4],inactive
same,Potency,[5],inactive
same,Potency,[6],inactive
same,Potency,[7],inactive
CC(C(O)c1ccccc1)N(C)C/C=C/c1ccccc1 (stereo not given),Potency,[1],inactive
same,outcome,[2],inactive
same,Potency,[3],inactive
same,Potency,[4],inactive
same,Potency,[8],inactive
same,Potency,[9],inactive
same,Potency,[6],inactive
COC(C)(C)C,Potency,[1],inactive
same,outcome,[2],inactive
same,Potency,[3],inactive
same,Potency,[4],inactive
same,Potency,[5],inactive
same,Potency,[9],inactive
same,Potency,[6],inactive
same,Potency,[7],inactive
ClC(Br)Br,Potency,[1],inactive
same,outcome,[2],inactive
same,Potency,[3],inactive
same,Potency,[4],inactive
same,Potency,[5],inactive
same,Potency,[6],inactive
same,Potency,[7],inactive
O=[N+]([O-])c1cc(Cl)c(Cl)c(Cl)c1,Potency,[1],inactive
same,outcome,[2],inactive
same,Potency,[3],inactive
same,Potency,[4],54 µM (active)
same,Potency,[5],inactive
same,Potency,[9],inactive
same,Potency,[10],inactive
same,Potency,[6],inactive
same,Potency,[7],inactive
O=C(N[C@H]1CN2CCC1CC2)c1cc2ccoc2cn1,Potency,[1],inactive
same,outcome,[2],inactive
same,Potency,[3],inactive
same,Potency,[4],inactive
same,Potency,[8],inactive
same,Potency,[6],inactive
same,Potency,[7],inactive
CN1CCN(C(=O)O[C@H]2c3nccnc3C(=O)N2c2ccc(Cl)cn2)CC1,Potency,[1],inactive
same,outcome,[2],inactive
same,Potency,[3],inactive
same,Potency,[4],inactive
same,Potency,[5],inactive
same,Potency,[9],inactive
same,Potency,[6],inactive
same,Potency,[7],inactive
N#CC(O)c1ccccc1 (stereo not given),Potency,[1],inactive
same,outcome,[2],inactive
same,Potency,[3],inactive
same,Potency,[4],inactive
same,Potency,[5],inactive
same,Potency,[9],inactive
same,Potency,[6],inactive
same,Potency,[7],inactive
CCC1(c2ccccc2)C(=O)NC(=O)NC1=O,Potency,[1],inactive
same,outcome,[2],inactive
same,Potency,[3],inactive
same,Potency,[4],inactive
same,Potency,[5],inactive
same,Potency,[9],inactive
same,Potency,[6],inactive
same,Potency,[7],inactive
CCC/C(=N\OCC)C1=C(O)CC(CC(C)SCC)CC1=O (stereo not given),Potency,[1],30.8 µM (active)
same,outcome,[2],inactive
same,Potency,[3],inactive
same,Potency,[4],inactive
same,Potency,[5],inactive
same,Potency,[9],inactive
same,Potency,[6],inactive
same,Potency,[7],inactive
CCCCc1ccc(O)cc1,Potency,[1],inactive
same,outcome,[2],inactive
same,Potency,[3],inactive
same,Potency,[4],inactive
same,Potency,[5],inactive
same,Potency,[6],inactive
same,Potency,[7],inactive
Clc1ccccc1N1CCNCC1,Potency,[1],inactive
same,outcome,[2],inactive
same,Potency,[3],inactive
same,Potency,[4],inactive
same,Potency,[8],inactive
same,Potency,[9],inactive
same,Potency,[10],inactive
same,Potency,[6],inactive
same,Potency,[7],inactive
COc1cccc(C(=O)NN(C(=O)c2cc(C)cc(C)c2)C(C)(C)C)c1C,Potency,[1],inactive
same,outcome,[2],inactive
same,Potency,[3],inactive
same,Potency,[4],inactive
same,Potency,[5],inactive
same,Potency,[9],inactive
same,Potency,[6],inactive
same,Potency,[7],inactive
CCC(Cl)[N+](=O)[O-] (stereo not given),Potency,[1],inactive
same,outcome,[2],inactive
same,Potency,[3],inactive
same,Potency,[4],inactive
same,Potency,[5],inactive
same,Potency,[9],inactive
same,Potency,[6],inactive
same,Potency,[7],inactive
C=C(C)CN(CC)c1c([N+](=O)[O-])cc(C(F)(F)F)cc1[N+](=O)[O-],Potency,[1],inactive
same,outcome,[2],inactive
same,Potency,[3],inactive
same,Potency,[4],inactive
same,Potency,[5],inactive
same,Potency,[10],inactive
O=C1c2ccccc2C(=O)c2ccccc21,"activity change, negative = inhibition",[1],17.7% [at 19 µM]
same,activation,[2],1.09% [at 19 µM]
same,"activity, negative = inhibition",[3],0.94% [at 19 µM]
same,"activity change, negative = cytotoxicity",[4],-1.61% [at 19 µM]
same,"activity change, negative = cytotoxicity",[5],3.21% [at 19 µM]
same,"activity change, negative = cytotoxicity",[9],-0.678% [at 19 µM]
same,activation,[10],5.54% [at 19 µM]
same,cAMP activity change,[6],"-4.84% [at 18.9 µM, active compounds read high]"
same,"activity change, negative = inhibition",[7],-0.629% [at 19 µM]
COP(=S)(OC)Oc1ccc(S(N)(=O)=O)cc1,Potency,[1],inactive
same,outcome,[2],inactive
same,Potency,[3],inactive
same,Potency,[4],inactive
same,Potency,[5],inactive
same,Potency,[6],inactive
same,Potency,[7],inactive
CN1CCC(O)(c2ccc(F)cc2)C(C(=O)c2ccc(F)cc2)C1 (stereo not given),Potency,[1],inactive
same,outcome,[2],inactive
same,Potency,[3],inactive
same,Potency,[4],inactive
same,Potency,[5],inactive
same,Potency,[9],inactive
same,Potency,[6],inactive
same,Potency,[7],inactive
COc1cccc2c1cc([N+](=O)[O-])c1c(C(=O)O)cc3c(c12)OCO3,Potency,[1],1.54 µM (active)
same,outcome,[2],inactive
same,Potency,[3],19.3 µM (active)
same,Potency,[4],48.6 µM (active)
same,Potency,[5],48.6 µM (active)
same,Potency,[10],inactive
same,Potency,[6],inactive
same,Potency,[7],inactive
CC(C)COP(=O)(OCC(C)C)OCC(C)C,Potency,[1],inactive
same,outcome,[2],inactive
same,Potency,[3],inactive
same,Potency,[4],inactive
same,Potency,[5],inactive
same,Potency,[9],inactive
same,Potency,[6],inactive
same,Potency,[7],inactive
C1CCC(C2CCCCC2)CC1,Potency,[1],inactive
same,outcome,[2],inactive
same,Potency,[3],inactive
same,Potency,[4],inactive
same,Potency,[5],38.6 µM (active)
same,Potency,[6],inactive
same,Potency,[7],inactive
CCOP(=S)(OCC)SCSP(=S)(OCC)OCC,Potency,[1],inactive
same,outcome,[2],inactive
same,Potency,[4],inactive
same,Potency,[9],inactive
same,Potency,[10],inactive
same,Potency,[6],inactive
CN1CCC(N(Cc2ccccc2)c2ccccc2)CC1,Potency,[1],18.8 µM (active)
same,outcome,[2],inactive
same,Potency,[4],inactive
same,Potency,[5],13.3 µM (active)
same,Potency,[10],inactive
same,Potency,[6],inactive
same,Potency,[7],inactive
CC1=C(C(=O)O)N2C(=O)[C@@H](N)[C@H]2SC1,"activity change, negative = inhibition",[1],-0.41% [at 19 µM]
same,"activity, negative = inhibition",[3],20.1% [at 19 µM]
same,"activity change, negative = cytotoxicity",[4],-2.71% [at 19 µM]
same,"activity change, negative = cytotoxicity",[5],7.09% [at 19 µM]
same,activation,[8],-0.0648% [at 19 µM]
same,"activity change, negative = cytotoxicity",[9],15.3% [at 19 µM]
same,activation,[10],0.456% [at 19 µM]
same,cAMP activity change,[6],"2.64% [at 18.9 µM, active compounds read high]"
same,"activity change, negative = inhibition",[7],2.26% [at 19 µM]
CC(C)CC(N(C)C)C1(c2ccc(Cl)cc2)CCC1 (stereo not given),Potency,[1],inactive
same,outcome,[2],inactive
same,Potency,[3],inactive
same,Potency,[4],inactive
same,Potency,[9],inactive
same,Potency,[6],inactive
